Measured values: PubChem BioAssay (NCATS)
Results filed as inconclusive are left out. Active and inactive are the calls of the source. Calls follow the shape of the dose curve; as a rule, active = well fitted cell-killing curve with a large enough effect; inconclusive = small, poorly fitted or top-dose-only effect; inactive = flat fitted curve, though single readings scatter.

Experiment: Cell Viability - LYMP2-002 (AID 977);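 also: compound exposure lasted 24 h at 37 °C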
Conditions: LYMP2-002 lymphoblastoid cell viability, qHTS; series mostly up to 92.2 µM
From the text: NIH Chemical Genomics Center [NCGC]
NIH Molecular Libraries Screening Centers Network [MLSCN]
National Institutes of Environmental Health Sciences [NIEHS]
National Toxicology Program [NTP]
We have developed a 1536-well cell-based assay for quantitative high throughput screening (qHTS) against a number of cell lines to determine in vitro cytotoxicity of small molecules. This particular assay uses a human lymphoblastoid cell line (LYMP2-002) purchased from Coriell Institute for Medical Research.
NCGC Assay Protocol Summary:
The CellTiter-Glo luminescent cell viability assay (Promega) is a homogeneous method to measure the number of viable cells in culture. The end point readout of this assay is based on quantitation of intracellular ATP, an indicator of metabolic activity, using the luciferase reaction. Luciferase catalyzes the oxidation of beetle Luciferin to oxyluciferin and light in the presence of ATP. The luminescent signal is proportional to amount of ATP present.
Using the CellTiter-Glo luminescent cell viability assay, the amount of cellular ATP was measured in the lymphoblastoid cell line with complete culture medium following compound treatment for 24 hours. The assay was performed in opaque white Kalypsys 1536-well plates. In the screen, tetraoctylammonium bromide was used as positive control. Library compounds were measured for their ability to cause acute toxicity in the cell line, as reflected by a decrease in intracellular ATP levels, in a concentration-dependent manner. […] AC50 values were determined from concentration-response data modeled with the standard Hill equation.
qHTS protocol for CellTiter Glo lymphoblastoid cellular assay
[Step] [Parameter] [Value] [Description]
1. Reagent; 5 uL; 2500 lymphoblastoid cells/well
2. Time; 5 hr; 37 C incubation
4. Controls; 23 nL; Tetraoctylammonium bromide 6.4pM to 92 uM
5. Time; 24 hr; 37 C incubation
6. Reagent; 5 uL; CellTiter Glo reagent
7. Time; 30 min; Room Temperature
8. Detection; Luminescence; Viewlux plate reader
Keywords: cell viability, cytotoxicity, lymphoblastoid cell line, luminescence, NTPHTS, NTPHTS_NCGC, NIEHS, DSSTox, MLSMR, MLSCN, NIH Roadmap, qHTS, NCGC

| SMILES | outcome |
| --- | --- |
| CC(C)COC(=O)c1ccccc1C(=O)OCC(C)C | inactive |
| CC(=O)/C=C/c1ccccc1 | inactive |
| COC1=CC(=O)OC(CCc2ccc3c(c2)OCO3)C1 (centres undefined) | inactive |
| O=Cc1ccccc1 | inactive |
| c1ccc2c(c1)-c1cccc3cccc-2c13 | inactive |
| Oc1ccccc1Cl | inactive |
| c1ccc(Nc2ccc3ccccc3c2)cc1 | inactive |
| Cc1ccccc1O | inactive |
| Oc1c(Cl)c(Cl)c(Cl)c(Cl)c1Cl | inactive |
| COC(=O)c1ccccc1C(=O)OC | inactive |
| CC(=O)[C@H]1CC[C@H]2[C@@H]3CCC4=CC(=O)CC[C@]4(C)[C@H]3CC[C@]12C | inactive |
| CCOC(=O)c1ccccc1N | inactive |
| CC(C)(c1ccc(OCC2CO2)cc1)c1ccc(OCC2CO2)cc1 (centres undefined) | inactive |
| CCOc1cc(C=O)ccc1O | inactive |
